ATXN2 expr inh = inhibitors of ATXN2 expression. HEK-293 ATXN2-luciferase reporter, luminescence, 24 h. Potency, µM (top dose mostly 57 µM), without a hit: at the highest dose activity change, negative = inhibition, actives largely listed as inhibitors. hit rate 0.72% among 360,000; further: on the % scale 0 is the no-effect control and ±100 the full control effect; nearly all actives have a fitted effect of over 55% in size
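ATXN2-luciferase reporter cells (luciferase flanked by upstream and downstream ATXN2 gene portions) were treated 24 h at 37 °C with compounds at up to 57 uM. SteadyGlo luminescence gave expression; GF-AFC fluorescence gave viability.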
ATXN viability = reduces viability in counter-screen for ATXN expression inhibitors; Potency, µM (series often up to 56.7 µM), most hits filed as cytotoxic; S2 cells (HEK-293 line with an ATXN2-luciferase reporter) viability, CellTiter-Fluor protease fluorescence, 24 h; hit rate 0.49% among 400,000; AID 651635; further: nearly all actives have a fitted effect of over 40% in size
TGFb inhibitor = inhibitors of TGF-b signaling | hit rate 1.2% among 410,000 | HepG2 CAGA-GFP TGF-b/SMAD3 reporter, GFP fluorescence, 18 h; TGF-beta stimulated, 500 pg/mL final | Potency, µM (top dose mostly 46.1 µM), for inactives: top-dose activity, negative = inhibition, actives largely listed as inhibitors; further: on the % scale 0 is the no-effect control and ±100 the full control effect; nearly all actives have a fitted effect of over 65% in size
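HEPG2 CAGA-GFP reporter cells (1000/well, DMEM with 1% FBS) received compounds, then recombinant TGF-beta at 500 pg/mL final for 18 hours at 37 degrees C. Per-cell GFP summed per well was normalised to unstimulated and stimulated DMSO controls before curve fitting.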
DT40 TDP1 CPT = DT40-hTDP1 cell growth loss with CPT | chicken DT40 Tdp1-/-;hTDP1 cells + 20 nM CPT, ATP luminescence, 48 h | Potency, µM (highest dose often 46.2 µM), for inactives: at the highest dose activity change, negative = growth inhibition, most hits filed as inhibitors | hit rate 12% among 420,000; further: on the % scale 0 is the no-effect control and ±100 the full control effect; nearly all actives have a fitted effect of over 55% in size
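Chicken DT40 Tdp1-/- cells stably complemented with human TDP1 were seeded at 400 cells/well in medium containing 20 nM camptothecin, exposed to pin-transferred compounds, and grown at 37 °C for at least 48 hr. Viability was read as ATP luminescence.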
TDP1 cell noCPT = qHTS for Inhibitors of human tyrosyl-DNA phosphodiesterase 1 (TDP1): qHTS in cells in absence of CPT; hit rate 15% among 420,000; DT40 Tdp1-/- hTDP1 cells, no CPT, ATP luminescence, 48 h; Potency, µM (top dose mostly 46.2 µM), without a hit: at the top dose activity change, negative = growth inhibition, actives largely listed as inhibitors; further: on the % scale 0 is the no-effect control and ±100 the full control effect; nearly all actives have a fitted effect of over 55% in size
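DT40 Tdp1-/-;hTDP1 cells, no CPT (DMSO vehicle only), 400 cells/well; compounds pin-transferred; ≥48 hr, 37 °C; CellTiter-Glo 30 min RT dark, luminescence read.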
HepG2 tox = kills HepG2 cells in TGF-b inhibitor counter-screen | hit rate 0.76% among 410,000 | AID 588856 | HepG2 CAGA-GFP viability, ATP luminescence, 18 h | Potency, µM (titrated, usually from 46.1 µM), inactives show at the highest dose activity change, negative = cytotoxicity, hits mostly cytotoxic
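CellTiter-Glo luminescence gave cytotoxicity after 18 hours at 37 degrees C. The cells were HepG2 CAGA-GFP in 1% FBS DMEM, stimulated with 500 pg/mL TGF-beta after compound addition. %Activity was normalised to no-cell wells (complete cell-killing) and DMSO (no toxicity), and curves were fitted and classified.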
Active calls of the source: *; i = inactive; ? = inconclusive; / = not tested or not shown; ! = a repeat was not active; [ ] = another dose, or the depositor's remark. Compounds with a hit are over-represented: about 17% of the library has one in this group of screens. The call rests on the fitted dose curve; in most records, active means well fitted curve in the direction sought with a large enough effect; inconclusive means small, poorly fitted or top-dose-only effect, or another doubt; inactive means no such curve, though single readings can be large; an effect the other way counts as inactive or inconclusive. Potency means the concentration at half of the fitted maximal effect.

SMILES	ATXN2 expr inh	ATXN viability	TGFb inhibitor	DT40 TDP1 CPT	TDP1 cell noCPT	HepG2 tox
CCOC(=O)c1[nH]c(C)c(C(=O)OCC(=O)N(C)C2CCS(=O)(=O)C2)c1C (centres undefined)	-5.5%	i	-9.1%	9.6%	6.3%	-6.1%
CCOC(=O)c1sc(NC(=O)CSc2nc(C)cc(C)n2)c(C#N)c1C	-13.2%	i	1.0%	?	-27.0%	-6.2%
C[C@@H](CN1CC(=O)NC(=O)C1)N1CC(=O)NC(=O)C1	?	i	/	-8.1%	?	/
O=C(Cn1nnc(-c2cc(Cl)ccc2-n2cnnn2)n1)N1CCCc2ccccc21	-7.9%	i	-24.4%	?	20.6µM*	-12.3%
COCCN(C(=S)Nc1ccc(C)cc1C)C(C)c1ccco1 (centres undefined)	15.9%	i	0.1%	4.5%	?	-14.8%
Cc1cc(C)c(S(=O)(=O)N2CCN(C(=O)CCn3nc(C)c(C)c3C)CC2)c(C)c1	-7.6%	i	10.3%	-61.8%	14.6µM*	23.6%
COc1ccc(COCC(O)CN2CCN(S(=O)(=O)c3ccc(C(C)C)cc3)CC2)cc1 (centres undefined)	-4.4%	?	0.0%	25.9µM*	20.6µM*	-18.9%
Cc1cc(O)c(C(C)C)cc1NC(=O)Nc1ccc([N+](=O)[O-])cc1	0.6%	i	1.1%	-13.5%	?	9.4%
COc1cccc2c1C(=O)c1c(O)c3c(c(O)c1C2=O)CC(O)(C(=O)CO)CC3OC1CC(N(C)C)C(O)C(C)O1 (centres undefined)	?	/	0.794µM*	0.0146µM*	0.146µM*	1.9%
Cc1ccc(S(=O)(=O)N2CC3(O)CN(C(=O)OC(C)C)N(C(=O)OC(C)C)CC3(OC(=O)Nc3cccs3)C2)cc1 (centres undefined)	-6.2%	?	12.6µM*	?	18.4µM*	-38.3%
COc1ccc2[nH]c3c(NCCC4=CCCCC4)ncnc3c2c1	?	?	?	2.59µM*	2.91µM*	-113.8%
Cc1cc(N(C)C)c(C#N)c(NCc2ccccc2)n1	-6.6%	i	7.1%	8.7%	-0.1%	-26.6%
CCOC(=O)C1(Cc2cccc(OC)c2)CCN(CC=C(C)C)CC1	/	?	-2.7%	?	16.4µM*	-17.9%
CCN1C(=O)[C@H]2[C@@H](c3ccc(-c4ccc(OC)cc4)cc3)N3CCCC[C@@]3(C(=O)OC)[C@H]2C1=O	?	i	-16.1%	?	16.4µM*	-5.1%
O=C(NCCN1Cc2ccccc2OC(c2ccccc2F)C1)c1ccco1 (centres undefined)	/	i	/	12.8%[9.04 µM]	?	/
CCOc1ccc(NC(=O)CC2C(=O)N(c3ccc(Cl)cc3)C(=O)N2Cc2cccs2)cc1 (centres undefined)	/	/	-18.5%	?	13µM*	-22.4%
CCc1cccc(NC(=O)CSc2n[nH]c(-c3ccccc3Cl)n2)c1	/	/	-61.1%	?	?	-29.4%
Cc1ccn2c(Nc3ccc4c(c3)OCO4)c(-c3ccc(O)cc3)nc2c1	12.7%	?	-27.7%	23.1µM*	?	-33.9%
COc1ccccc1Nc1c2ccccc2nc2ccccc12	-14.8%	/	?	16.4µM*	16.4µM*	-27.9%
COc1cccc(CN(C)C(=O)CSCC(=O)Nc2ccc(C)cc2)c1OC	-9.1%	i	-7.0%	?	11.6µM*	-7.7%
CC12CCC(C(=O)NCCCN3CCOCC3)(C(Br)C1=O)C2(C)C (centres undefined)	-9.9%	?	1.6%	17.8%	-16.0%	-4.6%
Cn1cnc(C(=O)N2CCc3ccccc3C2)c1C(=O)N1CCc2ccccc2C1	-7.1%	i	5.6%	?	?	5.1%
Cc1cccc(N(CC(=O)N/N=C/c2ccc(C(=O)O)cc2)S(=O)(=O)c2ccccc2)c1C	-12.2%	i	4.6%	22.1%	?	21.3%
COc1cccc(CNC(=O)Cc2c(C)c3c(cc(C)c4c(C)c(C)oc43)oc2=O)c1	/	/	15.3%	-14.2%	-5.2%	-0.3%
CC(=O)c1ccc(N2CCN(c3ccc4cc(S(=O)(=O)N5CCC(C)CC5)ccc4n3)CC2)cc1	4.8%	i	-4.9%	?	7.31µM*!	8.1%
SMILES	ATXN2 expr inh	ATXN viability	TGFb inhibitor	DT40 TDP1 CPT	TDP1 cell noCPT	HepG2 tox
COc1cccc(-c2csc(-c3c(N)c(C(=O)c4ccc5c(c4)OCO5)n4ccccc34)n2)c1	1.4%	i	0.2%	-29.6%	-15.4%	-6.4%
COc1ccccc1CNC(=O)Cn1c(=O)ccc2cc(S(=O)(=O)N3CCC(C)CC3)ccc21	-8.1%	i	-17.4%	23.1µM*	?	-12.9%
CC(OC(=O)C1CSC2(C)CCC(=O)N12)C(=O)Nc1ccc(F)cc1 (centres undefined)	-5.4%	i	-6.3%	-13.2%	0.0%	7.2%
Cc1[nH]n(-c2ccccc2)c(=O)c1/C=N/N1C(=O)c2cccc3cccc(c23)C1=O	?	?	?	?	16.4µM*	-62.5%
COc1ccc(C(=O)C2CCCN(C(=O)/C=C/c3cnc[nH]3)C2)c(C)c1 (centres undefined)	4.1%	i	-27.6%	-23.0%	-23.9%	-1.3%
Cc1cc(C)n(-c2nc(C)c(C)c(=O)n2CC(=O)Nc2cccc([N+](=O)[O-])c2)n1	/	/	15.4%	?	16.4µM*	2.9%
COc1ccc(OC)c(NC(=O)CSc2nncc(=O)n2N)c1	-9.5%	i	-9.7%	5.0%	2.0%	-28.4%
CC1=NN(CCc2ccccn2)C(=O)CC1	9.0%	i	-3.4%	9.5%	0.2%	-3.1%
CCCCNC(=S)N/N=C1\C(=O)c2cccc3cccc1c23	-8.9%	i	5.1%	?	25.9µM*	2.4%
CCc1nnc(NC(=O)CCC(=O)NC2CCCCCCC2)s1	/	i	-6.2%	-1.6%	2.1%	-1.6%
Clc1ccc(-c2csc3ncnc(Sc4nnnn4-c4ccccc4)c23)cc1	/	/	6.31µM*	3.55µM*	2µM*	6.31µM*
CN1CCN(CCC(=O)Nc2ccc(Cl)cc2)CC1	12.6%	i	2.7%	12.0%	3.0%	-1.1%
Cc1cc(C)c(C)c(S(=O)(=O)N2CCC(C(=O)NC3=NCCS3)CC2)c1C	/	i	19.4%	-2.4%	-26.5%	-12.4%
O=C(/C=C/c1ccccc1Cl)N(c1ccccn1)C1CCCCC1	3.8%	i	0.1%	?	16.4µM*	4.6%
COc1ccccc1S(=O)(=O)N(C)C[C@H]1Oc2cc(Br)ccc2S(=O)(=O)N([C@@H](C)CO)C[C@H]1C	-15.2%	i	3.8%	29.1µM*	16.4µM*	-28.4%
Cc1cc(C)c(NC(=O)CSc2n[nH]c(-c3ccccc3Cl)n2)c(C)c1	/	/	10.2%	?	6.51µM*	-6.0%

Source: PubChem
